The values below come from PubChem BioAssay.

Calls of active or inactive are those of the source.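 How the source made its calls, unless noted: active means thallium flux through the channel raised or lowered by more than 3 SD from vehicle-only wells, actives on both sides; inactive means the rest.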 Numbered stars: 1 amine (or outer) side, 2 acyl side, 3 side chain; on linkers, the order of the positions; unused ones are H or OH. Bridge positions count the residues as written; N and C are the ends. Square brackets hold non-standard residues; d marks the D form. Peptide text beside a SMILES is read from it. I, II: the chains in the order shown. Actinocin(9to1) = Cc1c2oc3c(C)ccc(C(=O)[*:1])c3nc-2c(C(=O)[*:2])c(N)c1=O; NMeV = CN[CH](C(=O)O)C(C)C; Sar = CNCC(=O)O

Assay [1] in a line: viability loss with induced miR-34 in A549 – imaging, A549 dox-inducible miR-34, nuclei and caspase counts, primary screen (AID 1347080;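 active means compounds whose cell count with miR-34 switched on is under 0.7 times the count with it off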). The following applies: A549 miR-34 inducible, Hoechst nuclei count, 48 h.
Assay [2] is described as follows: galactose survival enhancers in mitochondrial complex I cybrids – cell-based, galactose medium, ATP luminescence, primary screen (AID 1645843;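 active means z-score of at least 1.8 in each of two replicates, scored against plate mean and spread of sample wells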;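 further: positive z means more ATP and so rescue of galactose-driven cybrid death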). The following applies: complex I mutant cybrid cells, 72 h, stronger effect = higher value.
Assay [3] has as its system F380Y. Nature of the assay: BK channel mutant inhibitors and activators – cell-based, U2OS BacMam, thallium flux, beta subunits, selectivity assay, profiling panel (AID 1259406).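 Further: initial slope of Thallos dye fluorescence rise after thallium is added; log ratio against the mean of 0.3% DMSO vehicle wells on the same plate.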 The following applies: U2OS BacMam BK variants, at 30 µM.
Assay [4] relates to F380Y/beta1. The description is as above. As to conditions: U2OS BacMam BK variants, at 30 µM.
In assay [5] the test system is F380Y/beta2Delta. Described as above. As to conditions: U2OS BacMam BK variants, at 30 µM.
In assay [6] the test system is F380Y/beta4. The description is as above. The following applies: U2OS BacMam BK variants, at 30 µM.
Assay [7] addresses Calcium-activated potassium channel subunit alpha-1 (Homo sapiens) + Leucine-rich repeat-containing protein 26 (Homo sapiens) (UniProt Q12791+Q2I0M4). Described as above. As to conditions: U2OS BacMam BK variants, F380Y/Slo1WT/gamma1, at 30 µM.
Assay [8] concerns R275C. The description is as above. The following applies: U2OS BacMam BK variants, at 30 µM.
The subject of assay [9] is R275C/beta1. Described as above. As to conditions: U2OS BacMam BK variants, at 30 µM.
For assay [10], the system named is R275C/beta2Delta. Described as above. As to conditions: U2OS BacMam BK variants, at 30 µM.
Assay [11] concerns R275C/beta4. The assay is described as above. As to conditions: U2OS BacMam BK variants, at 30 µM.
Assay [12] has as its system R275C/Slo1WT/beta2. Described as above. As to conditions: U2OS BacMam BK variants, at 30 µM.
Assay [13] is described as follows: P. berghei load reduction in hepatocytes – cell-based, HepG2, luciferase luminescence, HepG2 viability, primary screen (AID 624349; in the data active means parasite load remaining mostly below about 12%, no sharp cut-off; inactive means mostly above about 10%;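 further: 100% = mean of DMSO negative control wells on the same plate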). As to conditions: P. berghei liver stage in HepG2, luciferase luminescence, concentration not given here; parasite load remaining: stronger effect = lower value; viability: measured here: HepG2 viability without parasites.
Assay [14] can be described thus: signal quenchers or enhancers, Cy5 substrate/SSB – biochemical, NIH Clinical Collection, E. coli SSB, artefact control for HCV NS3 helicase inhibitor project (AID 743268; call rule not given here). As to conditions: Cy5-oligo bound E. coli SSB, fluorescence interference.
Assay [15] deals with Hepatitis C virus NS3 helicase. Nature of the assay: blockers of NS3h binding to DNA – biochemical, fluorescence polarization, NIH Clinical Collection, primary screen (AID 743270; call rule not given here). The following applies: NS3 helicase binding to Cy5-dT15 DNA, stronger effect = higher value, concentration not given here. For orientation: Fluorescence polarisation rises when a labelled molecule tumbles more slowly, as on binding a larger partner.

Assay [16] addresses Single-stranded DNA-binding protein (Escherichia coli (strain K12)) (UniProt P0AGE0). The experiment in a line: SSB-ssDNA binding inhibitors – biochemical, fluorescence polarization, NIH Clinical Collection, counter-screen for HCV NS3 helicase inhibitor project (AID 743271; in the data active means inhibition above about 28%). The following applies: E. coli SSB-DNA binding, stronger effect = higher value, concentration not given here.
A short description of assay [17]: compounds distorting NS3 helicase fluorescence signal – biochemical, NIH Clinical Collection, artefact control for HCV NS3 helicase inhibitor project (AID 743272; call rule not given here;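 further: HCV NS3 helicase with a Cy5 labelled single stranded DNA probe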). As to conditions: fluorescence interference counterscreen, HCV NS3 helicase assay; stronger effect = lower value.
For assay [18], the system named is Neuropilin-2 / VEGF-C interaction (human). Nature of the assay: small molecules blocking Neuropilin-2/VEGF-C interaction – biochemical, microplate binding format, z-score (AID 743281; call rule not given here). As to conditions: microplate NRP2/VEGF-C binding assay; stronger effect = lower value.
Assay [19] is described as follows: modulation of C. elegans fzo-1 (AID 1259413; call rule not given here;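 further: fzo-1 mutant C. elegans worms in liquid wells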). The following applies: C. elegans fzo-1 modulator screen, mean read-out; stronger effect = higher value.
The mark [20] stands for this setting: stronger effect = lower value, cell number ratio, induced over uninduced.
[21] abbreviates: measured here: relative caspase fold change +Dox/-Dox.
Where [22] appears, read: measured here: total cells with miR-34 induction, stronger effect = lower value.
Where [23] appears, read: measured here: total cells without miR-34 induction.

Chain of Calcium-activated potassium channel subunit alpha-1 (Homo sapiens) + Leucine-rich repeat-containing protein 26 (Homo sapiens) (Q2I0M4 whole entry, looked up, one chain of several): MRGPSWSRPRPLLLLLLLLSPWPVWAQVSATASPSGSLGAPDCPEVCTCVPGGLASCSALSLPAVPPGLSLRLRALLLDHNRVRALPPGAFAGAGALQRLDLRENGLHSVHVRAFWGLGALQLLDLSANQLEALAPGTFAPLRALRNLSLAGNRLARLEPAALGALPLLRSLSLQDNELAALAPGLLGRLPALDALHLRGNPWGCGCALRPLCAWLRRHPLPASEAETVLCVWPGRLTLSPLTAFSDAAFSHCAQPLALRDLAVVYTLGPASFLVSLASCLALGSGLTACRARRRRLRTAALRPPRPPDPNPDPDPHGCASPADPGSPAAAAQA

Regarding `Cc1c2oc3c(C)ccc(C(=O)NC4C(=O)NC(C(C)C)C(=O)N5CCCC5C(=O)N(C)CC(=O)N(C)C(C(C)C)C(=O)OC4C)c3nc-2c(C(=O)NC2C(=O)NC(C(C)C)C(=O)N3CCCC3C(=O)N(C)CC(=O)N(C)C(C(C)C)C(=O)OC2C)c(N)c1=O` (stereo not drawn) (I: TVP[Sar][NMeV] / II: TVP[Sar][NMeV]; ester I:1-I:C, II:1-II:C; linker I:N-II:N via Actinocin(9to1); configuration not given here), the fold change in assay [1] (setting [20]) is 1.02 (inactive); in [1] (setting [21]) it was 1.2. Besides, the cell count turned out to be 2640 in assay [1] (setting [22]) and 2570 in assay [1] (setting [23]). In addition, the z-score in [2] is -1.86 (inactive). Also, the log fold change Tl+ flux in assay [3] was -0.0282 (inactive); in [4] it was 0.0244 (inactive); in assay [5] it was -0.0313 (inactive); in [6] it was -0.0252 (inactive); in [7], -0.013 (inactive); in assay [8] it was -0.0516 (inactive). Further, the log fold change Tl+ flux in assay [9] is 0.0499 (inactive); in assay [10] it was -0.00324 (inactive); in assay [11], 0.0337 (inactive); in assay [12], 0.0757 (inactive).

Consider `CCCCCN=C(N)NN=Cc1c[nH]c2ccc(OC)cc12`, for which the parasite load remaining in assay [13] was 0.065% (inactive). The viability – broadly, a per cent measure of how many cells are alive, often set against a control – in [13] came out at 3.78%. For the same molecule, the fold change in [1] (setting [20]) was 1.42 (inactive); in [1] (setting [21]), 1.01. For the same molecule, the cell count in assay [1] (setting [22]) was 18.5; in assay [1] (setting [23]) it was 13. In addition, the z-score in assay [2] is -1.88 (inactive). Also, the log fold change Tl+ flux in [3] was 0.707 (active); in assay [4], 0.869 (active); in [5], 0.585 (active); in [6], 0.841 (active); in [7], 0.468 (active); in [8], 0.229 (active). Also, the log fold change Tl+ flux was 0.839 (active) in assay [9], -0.0142 (inactive) in assay [10], 0.743 (active) in assay [11] and 0.7 (active) in assay [12].

Turning to `Nc1ccc2cn[nH]c2c1`, in [13], the parasite load remaining was 61.3% (inactive). In addition, in assay [13], the viability turned out to be 64.9%. The fluorescence ratio in [14] was 0.99 (inactive); in assay [17], 0.98 (inactive). The inhibition (commonly the drop in the measured response relative to a control, in per cent) is -1.09% (inactive) in [15] and -0.39% (inactive) in [16]. The z-score in assay [18] is -0.807 (inactive); in assay [2], 0.52 (inactive). In assay [19], the mean signal is 290 (inactive). The fold change in assay [1] (setting [20]) is 0.924 (inactive); in [1] (setting [21]) it was 1.71. Also, the results for the cell count in [1] (setting [22]) and in assay [1] (setting [23]) were 8130 and 8800, respectively. For the same molecule, the log fold change Tl+ flux in [3] is -0.0182 (inactive); in [4], -0.022 (inactive); in [5] it was 0.0231 (inactive); in assay [6], -0.00919 (inactive); in assay [7], 0.0509 (inactive); in assay [8] it was -0.0141 (inactive). In addition, the log fold change Tl+ flux in assay [9] was -0.000281 (inactive); in [10], 0.0572 (inactive); in assay [11] it was -0.0327 (inactive); in [12], 0.0188 (inactive).

Consider `O=C(O[C@H]1[C@H](Oc2ccccc2COC(=O)C2(O)C=CCCC2=O)O[C@H](CO)[C@@H](O)[C@@H]1O)c1ccccc1` (stereo partly drawn), for which, in [13], the parasite load remaining was 48.8% (inactive). For the same molecule, the viability in assay [13] worked out at 72.8%. Moreover, the values for the fluorescence ratio in [14] and in assay [17] were 1 (inactive) and 0.99 (inactive), respectively. The inhibition in assay [15] was -0.22% (inactive); in assay [16], -2.76% (inactive). Moreover, the z-score in assay [18] is -0.65 (inactive). In assay [19], the mean signal was 249 (inactive). For the same molecule, the log fold change Tl+ flux in assay [3] was 0.0202 (inactive); in assay [4], 0.0124 (inactive); in assay [5], -0.0274 (inactive); in assay [6], 0.0177 (inactive); in [7] it was -0.0394 (inactive); in [8], 0.00346 (inactive). Also, the log fold change Tl+ flux in assay [9] was 0.0475 (inactive); in assay [10], 0.0175 (inactive); in assay [11] it was 0.0193 (inactive); in [12], 0.0101 (inactive).
